# Experimental data: PubChem BioAssay AID1347073 (National Center for Advancing Translational Sciences (NCATS), 2019)
# Among all 45,000 compounds or so, about 200 (0.44%) were called active. A call without a number means that no potency is given here. Inconclusive results (about 7%) are left out. The sample holds actives, similar compounds and a random draw of the others, so the mix is not that of the screen. Calls come from the whole dose curve; as a rule, active = well fitted activation curve with a large enough effect; inconclusive = small, poorly fitted or top-dose-only effect; inactive = no such curve, though single readings can be large or run the other way.
# Assay: qHTS of TDP-43 Inhibitors: NCGC Sytravon Library Screen; note: nearly all actives have a fitted effect of over 55% in size
# Details: yeast TDP-43 toxicity rescue, BacTiter-Glo growth, 24 h; series mostly up to 46.1 µM
# From the text: The goal of this project is to identify new chemical probes capable of reversing the toxicity associated with TDP-43 which is associated with frontotemporal lobar degeneration and amyotrophic lateral sclerosis. These compounds will provide a complementary approach to deciphering the tangled mechanisms of toxicity and protection that we have uncovered through genome-wide genetic screens and are beginning to uncover in a large-scale proteomics analysis with mass spectroscopy. To this end, a miniaturized assay was developed to be screened against the Molecular Libraries Small Molecule Repository (MLSMR) to discover TDP-43 inhibitors. Please note that in the set-up this yeast-based assay compounds that inhibit as TDP-43, have a read-out as activators. NIH Chemical Genomics Center [NCGC] NIH Molecular Libraries Probe Centers Network [MLPCN] Assay Submitter (PI): Susan Lindquist, Whitehead Institute/MIT MLPCN Grant: R21 NS060957
# Dispense 2.5 microL yeast galactose medium per 1536-well plate, pin compound, dispense 2.5 microL TDP-43 expressing yeast in galactose medium at OD600=0.02 (pregrown in raffinose medium to mid-log phase) per well, incubate for 24 hr at 30 deg C, and cell growth will be measured using 5 microL of Bactiter/Glo reagent to entire plate and read using Luminescence Protocol in ViewLux.
# Potency is the fitted concentration of half-maximal effect.
row,Compound,Potency
1,CC(C)(C)NC(=O)C(=O)NN=C1CCCCCCC1,inactive
2,COCCNC(=O)CN(Cc1ccco1)C(=O)CCC(=O)Nc1nccs1,inactive
3,Cc1cccc(NC(=O)c2nc(S(=O)(=O)Cc3ccccc3)ncc2Cl)c1,12.6 µM (active)
4,COc1ccc(NC(=O)NC(C)c2c(-n3cccc3)sc(C)c2C)cc1OC (centres undefined),inactive
5,CCCSc1ncc(Cl)c(C(=O)Nc2c(C(=O)Nc3ccccc3)oc3ccccc23)n1,inactive
6,Cc1ccc(OCC(=O)NCCCNC(=O)c2ccco2)cc1C,inactive
7,Cc1cccc(C(=O)N2CCN(S(=O)(=O)N3CCCCC3)CC2)c1,inactive
8,OC(c1ccc(F)cc1)c1ncc(-c2cccc(C(F)(F)F)c2)[nH]1 (centres undefined),inactive
9,CC1(C(=O)NS(=O)(=O)Cc2cccc(Cl)c2)CCN1C(=O)Cc1ccc(Cl)cc1Cl (centres undefined),inactive
10,Cc1nc(C(F)(F)F)ccc1C(=O)N1CCC1(C)C(=O)NS(=O)(=O)c1ccccc1 (centres undefined),inactive
11,CN(CCc1ccccn1)C(=O)CCC1CCCN(Cc2ccccc2OC(F)F)C1 (centres undefined),inactive
12,CCN(CC)C(=O)CN(c1cccc([N+](=O)[O-])c1)S(=O)(=O)c1ccccc1,inactive
13,c1cc(-c2ccc3[nH]ccc3c2)n2ccnc2c1,inactive
14,COc1ccc(C(=O)OCc2cc(=O)n3ccsc3n2)cc1F,inactive
15,CCN(CC(=O)Nc1ccccc1C(=O)NC1CC1)Cc1cccs1,inactive
16,CCCn1c(=N)n(CC(O)COc2ccccc2OC)c2ccccc21 (centres undefined),inactive
17,CC(C)(C)c1ccc(CN2C(=O)c3ccccc3S2(=O)=O)cc1,inactive
18,Cc1cc(=O)[nH]c(SCC(=O)Nc2ccc(Br)cc2)n1,inactive
19,Cc1ccc(C)c(S(=O)(=O)N2CCN(c3ncnc4sccc34)CC2)c1,11.2 µM (active)
20,Cc1cc(C)nc(N/N=C/c2c(C)oc3ccccc23)n1,inactive
21,O=C(C(Cl)Cl)N1CCN(c2ccccn2)CC1,inactive
22,O=C(c1cnccn1)N1CCN(S(=O)(=O)c2cccc(Cl)c2)CC1,inactive
23,CCCCNC(=O)N(O)C1N(/N=C/c2ccccc2O)C(=S)SC1(C)C (centres undefined),inactive
24,CCCC(=O)Nc1ccc2c(c1)nc(CCNC(=O)c1ccco1)n2C,inactive
25,COc1ccc(CCNC2=CC(=O)CC(C)(C)C2)cc1,inactive
26,O=C(NC1CCCC1)C(c1c(F)cccc1Cl)N(C(=O)c1csnn1)C1CC1 (centres undefined),inactive

row,Compound,Potency
1,Cc1nc(CN2CCN(C(=O)CCc3nnc(Cc4c[nH]c5ccccc45)o3)CC2)cs1,inactive
2,CC(=O)NC(CC(=O)Nc1ccc(S(=O)(=O)N2CCOCC2)cc1)c1ccccc1 (centres undefined),inactive
3,O=C(c1cccs1)c1cn(CCOc2ccc(Cl)cc2)c2ccccc12,inactive
4,COCCCNC(=O)c1ccc(-c2c(C)noc2C)c2ccoc12,inactive
5,Cc1ccc(C)c(S(=O)(=O)N2CCN(CC(=O)Nc3ccc([N+](=O)[O-])cc3)CC2)c1,inactive
6,Cc1ccc(S(=O)(=O)N(Cc2ccc(Cl)cc2)c2ccccc2C(=O)NCc2cccnc2)cc1,inactive
7,Cc1ccc(CN(CC(=O)NCC2CCCO2)S(=O)(=O)c2ccc(C)cc2)cc1 (centres undefined),inactive
8,COc1ccc(C(=O)NC2CCN(C(=O)Nc3ccc(F)cc3)CC2)cc1,inactive
9,O=C(CN1C(=O)NC2(CCCC2)C1=O)NCC1CCCO1 (centres undefined),inactive
10,NS(=O)(=O)c1ccc(N2C(=O)C3C4CC(C(Br)C4Br)C3C2=O)cc1 (centres undefined),inactive
11,Cc1ccc(Cl)cc1NC(=S)N(CCN(C)C)Cc1cccs1,inactive
12,O=C(c1cccs1)N(Cc1cc2ccccc2[nH]c1=O)CC1CCCO1 (centres undefined),inactive
13,CCNC(=O)C1(C)CCCN(Cc2noc(-c3ccccc3OC)n2)C1 (centres undefined),inactive
14,CC(CN1CCC(n2nccc2NC(=O)C2CCCC2)CC1)c1ccccc1 (centres undefined),inactive
15,CN(Cc1nc2ccccc2s1)C(=O)c1ccc(F)cc1,inactive
16,CCNc1nc(NCC)nc(N/N=C/c2ccc(O)c(OC)c2)n1,inactive
17,COc1ccc(N(C)S(=O)(=O)c2cccc3nsnc23)cc1,inactive
18,Cc1cccc(NC(=O)c2ccc([N+](=O)[O-])o2)c1,inactive
19,CCCCN(CC)CCCNC(=O)c1ccc(CSc2nc3ccncc3[nH]2)cc1,inactive
20,COc1ccccc1OCc1ccc(C(=O)NC(C)c2ccccc2)o1 (centres undefined),inactive
21,COC(=O)CCNC(=O)c1ccc2[nH]c(C)c(C)c2c1,inactive
22,O=C(CN1C(=O)NC2(CCCCCC2)C1=O)Nc1ccc([N+](=O)[O-])cc1,inactive
23,CCOc1ccc(C(C)=O)cc1CSc1nnc(-c2ccncc2)n1CCOC,inactive
24,COc1ccc(-c2ccc(C(=O)NC(C)C)c3occc23)c(C)c1,15.8 µM (active)
25,O=C(O)c1ccccc1CSc1nc2ccccc2s1,11.2 µM (active)
26,O=C1c2ccccc2C(=O)c2c1cccc2N1CCN(C/C=C/c2ccccc2)CC1,inactive

row,Compound,Potency
1,OC[C@@H]1CN(Cc2ccc3c(c2)OCO3)C[C@H](n2cnc3c(NCc4ccco4)ncnc32)O1,inactive
2,Cc1noc(C)c1-c1ccc(C(=O)NCc2ccncc2)c2occc12,inactive
3,N/C(=N\OC(=O)c1ccc2c(c1)OCO2)c1ccc(Br)cc1,3.55 µM (active)
4,O=C(O)CC/C(=C\c1cc2c(cc1Br)OCO2)c1nc2ccccc2s1,inactive
5,N/C(=N/O)c1cccn1Cc1ccccc1[N+](=O)[O-],inactive
6,O=C1NC(c2ccc(-c3ccccc3[N+](=O)[O-])o2)C(C(=O)c2ccc(Cl)cc2)C(O)(C(F)(F)F)N1 (centres undefined),inactive
7,CCOC(=O)c1oc2c(CN3CCN(CCO)CC3)c(O)c(CC)cc2c(=O)c1-c1nc2ccccc2s1,inactive
8,O=C(O)c1cccc(S(=O)(=O)Nc2ccc(O)cc2Sc2nc3ccccc3s2)c1,inactive
9,CC(C)c1nc2sc3c(c2c(=O)n1N)CC(C)(C)OC3,inactive
10,Cc1ccc(OCc2n[nH]c(=S)n2-c2ccc(C)cc2)cc1,inactive
11,CCOc1ccccc1/C=N/Nc1nc2ccccc2o1,inactive
12,O=C(O)c1ccc(/C=N/NC(=O)c2ccc(Br)cc2)cc1,inactive
13,COc1ccc(-n2cnnc2SCC(=O)Nc2cccc(S(N)(=O)=O)c2)cc1,inactive
14,CCOc1ccc(NC(=O)CCC(=O)NNC(=O)NC2CCCCC2)cc1,inactive
15,CCOC(=O)C1CCN(C(=O)COc2cccc3ccccc23)CC1,inactive
16,C=CCN1C(=O)C(O)(CC(=O)c2ccccn2)c2ccccc21 (centres undefined),inactive
17,CC(C)(C)c1ccccc1NC(=O)CN1C(=O)NC2(CCCC2)C1=O,inactive
18,CN(C)C(CNC(=O)c1cccc(C#N)c1)c1ccco1 (centres undefined),inactive
19,CCOc1ccc(S(=O)(=O)N2CCC(C(=O)NCc3ccccn3)CC2)cc1Cl,inactive
20,O=C(N/N=C/c1ccc([N+](=O)[O-])cc1)C(=O)N1CCCC1,inactive
21,COC(=O)c1c(NC(=O)CN2C(=O)NC(CCc3ccccc3)C2=O)sc2c1CCCCC2 (centres undefined),inactive
22,CC(=O)Nc1ccc(NC(=S)NC(=O)c2ccc([N+](=O)[O-])c(C)c2)cc1,inactive
23,O=C(Nc1ccc(F)cc1)N1CCN(c2ccc(F)cc2)CC1,inactive
24,CC1(C(=O)NS(=O)(=O)c2ccc(Cl)cc2)CCN1C(=O)CC1CCCC1 (centres undefined),inactive
25,C/C(=C/C(=O)N1CCN(C)CC1)C(=O)O,inactive
26,O=C(NCCCN1CCOCC1)c1cc(-c2cccc(O)c2)on1,inactive

row,Compound,Potency
1,O=C(CCn1c(=O)c2sccc2n(Cc2ccc(F)cc2)c1=O)NCc1ccc2c(c1)OCO2,inactive
2,Cc1nc2c(OCc3cccc(Cl)c3)cccn2c1N(C)CC1CC1,inactive
3,COc1ccc(CN(C)Cc2nc3cc(OC)c(OC)cc3c(=O)[nH]2)c(OC)c1,inactive
4,Cc1ccc([N+](=O)[O-])cc1S(=O)(=O)N1CCCN(C)CC1,inactive
5,CN(C)c1ccnc(Nc2ccc(F)cc2)c1C#N,inactive
6,O=C(NCCc1ccccc1)c1ccc2c(c1)N(Cc1ccccc1)C(=O)c1ccccc1S2(=O)=O,inactive
7,Cc1noc(/C=C/c2ccco2)c1S(=O)(=O)N1CCC(C(=O)Nc2ccc(Cl)cn2)CC1,inactive
8,O=C(C1CCN(S(=O)(=O)c2ccc(Br)s2)CC1)N1CCN(C2CCCCC2)CC1,inactive
9,COc1ccc(CNC(=O)C(c2ccc(O)cc2)N(Cc2ccco2)C(=O)c2snc(C(N)=O)c2N)cc1 (centres undefined),inactive
10,COc1ccc(NC(=O)N2CCCC(C(=O)Nc3ccccc3OC)C2)cc1 (centres undefined),inactive
11,O=C(Nc1ccc(Cl)cc1)c1csc([C@H]2C[C@H](O)[C@@H](CO)O2)n1,inactive
12,Cc1ccc(C(=O)NNC(=O)CSc2nnc3ccccn23)cc1,inactive
13,CC(CC(=O)N1CCN(S(=O)(=O)c2ccccc2)CC1)n1cncn1 (centres undefined),inactive
14,O=C(COC(=O)c1ccc([N+](=O)[O-])o1)NC12CC3CC(CC(C3)C1)C2,inactive
15,CCOC(=O)Cc1csc(SCc2cc(=O)oc3cc(O)ccc23)n1,inactive
16,COc1ccc(CNC(=O)CN2C(=O)c3ccccc3S2(=O)=O)cc1,inactive
17,CN(C)S(=O)(=O)Oc1ccccc1C(=O)Nc1ccccc1Cl,inactive
18,O=C(NNS(=O)(=O)c1ccc(F)cc1)C1CCCCC1,inactive
19,COc1ccc(C(=O)Nc2ccc(N3CCC(C)CC3)cc2)cc1Br,inactive
20,O=C(NCc1cccnc1)c1cc(C2CCCN(C(=O)CCCc3ccccc3)C2)on1 (centres undefined),inactive
21,COc1ccc(-c2nc(N)sc2C2(O)C(=O)Nc3c(Br)cc(F)cc32)cc1OC (centres undefined),inactive
22,CCOc1ccccc1Oc1cn[nH]c1-c1ccc(OC)cc1O,15.8 µM (active)
23,COCCNC(=O)C1(C)CCCN(Cc2cccc(F)c2)C1 (centres undefined),inactive
24,COc1ccccc1N(CC(=O)Nc1ccc(C)cc1Cl)S(=O)(=O)c1cccs1,inactive
25,COc1ccc(OCC(=O)Nc2cc(C)c(Cl)cc2OC)c([N+](=O)[O-])c1,inactive
26,Nn1c(SCC(=O)Nc2ccc3c(c2)CCC3)nnc1C1CC1,inactive
